# Laboratory results as given in ChEMBL document CHEMBL3988442, “University of Dundee, Small-Polar-MMV Screening Library” (2021).
# For part of these data: Potency and affinity values are given separately.
# What was measured:
# Parameters in all cases: scale not given: direction of the effect not stated beside the values
# [1] = target: Protein translocase subunit SecA (Escherichia coli (strain K12)) (UniProt P10408); test: Assay to Identify E. coli SecA ATPase Inhibitors; type: functional; conditions: 30 µM
# Sequence of Protein translocase subunit SecA (Escherichia coli (strain K12)) (P10408 whole entry): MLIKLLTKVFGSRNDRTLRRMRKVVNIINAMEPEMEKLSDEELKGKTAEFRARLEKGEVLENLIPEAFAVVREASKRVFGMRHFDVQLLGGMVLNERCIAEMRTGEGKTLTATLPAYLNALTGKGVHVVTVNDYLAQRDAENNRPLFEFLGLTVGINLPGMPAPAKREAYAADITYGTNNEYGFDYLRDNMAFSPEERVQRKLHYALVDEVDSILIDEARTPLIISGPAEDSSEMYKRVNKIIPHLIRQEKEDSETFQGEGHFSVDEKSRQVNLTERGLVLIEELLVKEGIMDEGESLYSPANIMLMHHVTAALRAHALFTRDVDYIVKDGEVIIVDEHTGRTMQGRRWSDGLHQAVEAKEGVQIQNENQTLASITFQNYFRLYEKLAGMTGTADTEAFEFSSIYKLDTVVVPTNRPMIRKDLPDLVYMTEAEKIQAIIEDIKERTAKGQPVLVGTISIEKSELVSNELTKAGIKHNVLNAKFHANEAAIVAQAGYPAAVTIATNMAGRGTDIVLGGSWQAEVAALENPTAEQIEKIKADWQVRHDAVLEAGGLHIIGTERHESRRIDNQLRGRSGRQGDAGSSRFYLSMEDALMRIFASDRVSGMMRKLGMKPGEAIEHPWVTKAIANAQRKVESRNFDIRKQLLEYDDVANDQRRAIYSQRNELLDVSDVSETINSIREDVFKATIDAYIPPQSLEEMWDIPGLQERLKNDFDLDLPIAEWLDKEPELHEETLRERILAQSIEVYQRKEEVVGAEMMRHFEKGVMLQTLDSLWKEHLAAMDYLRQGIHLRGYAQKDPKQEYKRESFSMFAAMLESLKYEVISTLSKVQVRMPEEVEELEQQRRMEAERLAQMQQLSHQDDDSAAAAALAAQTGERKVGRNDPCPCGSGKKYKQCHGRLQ
# [2] = target: T1, Ubiquitin-activating enzyme e1, putative (Leishmania donovani (strain BPK282A1)) (UniProt E9BSI1); test: Leishmania donovani Ubiquitin Activating Enzyme (LdE1); type: functional; conditions: 30 µM
# T1 sequence (whole entry): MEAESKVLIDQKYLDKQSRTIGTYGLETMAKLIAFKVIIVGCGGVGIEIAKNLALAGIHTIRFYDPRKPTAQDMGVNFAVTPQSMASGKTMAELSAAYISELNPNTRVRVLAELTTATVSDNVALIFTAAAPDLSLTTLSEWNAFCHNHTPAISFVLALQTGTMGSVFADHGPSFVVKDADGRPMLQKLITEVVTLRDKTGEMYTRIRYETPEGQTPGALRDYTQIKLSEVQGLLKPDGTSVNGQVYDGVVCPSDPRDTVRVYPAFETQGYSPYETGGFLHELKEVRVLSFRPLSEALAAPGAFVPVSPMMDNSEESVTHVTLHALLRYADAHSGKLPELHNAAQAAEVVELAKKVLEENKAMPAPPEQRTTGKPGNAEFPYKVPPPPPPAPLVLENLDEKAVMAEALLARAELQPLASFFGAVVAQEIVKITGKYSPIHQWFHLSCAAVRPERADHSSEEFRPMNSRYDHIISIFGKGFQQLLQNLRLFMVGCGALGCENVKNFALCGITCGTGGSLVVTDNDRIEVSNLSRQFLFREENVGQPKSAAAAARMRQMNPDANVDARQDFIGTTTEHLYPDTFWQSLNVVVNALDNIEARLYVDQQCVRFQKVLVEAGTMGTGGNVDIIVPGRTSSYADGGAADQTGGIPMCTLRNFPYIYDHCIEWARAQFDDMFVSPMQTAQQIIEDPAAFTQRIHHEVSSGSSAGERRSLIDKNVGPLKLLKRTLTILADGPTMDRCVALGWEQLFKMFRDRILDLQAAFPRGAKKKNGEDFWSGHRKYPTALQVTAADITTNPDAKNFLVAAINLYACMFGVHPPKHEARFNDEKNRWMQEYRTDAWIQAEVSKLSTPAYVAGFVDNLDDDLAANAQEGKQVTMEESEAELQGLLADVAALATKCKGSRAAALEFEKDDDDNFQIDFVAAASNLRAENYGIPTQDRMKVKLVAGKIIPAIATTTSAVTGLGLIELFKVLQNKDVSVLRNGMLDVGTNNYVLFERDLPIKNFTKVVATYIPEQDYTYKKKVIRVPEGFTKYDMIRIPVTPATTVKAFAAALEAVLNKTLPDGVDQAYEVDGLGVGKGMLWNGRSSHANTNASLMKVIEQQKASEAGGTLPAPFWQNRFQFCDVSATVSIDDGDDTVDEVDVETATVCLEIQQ
# [3] = target: AMP-activated protein kinase, AMPK (Homo sapiens) (UniProt P54646+O43741+P54619+Q9UGJ0+Q9Y478+Q13131+Q9UGI9); test: AMP-dependent Kinase enzyme assay. An in vitro enzyme assay that detects ADP turnover that is directly proportional to AMPK activity. This uses naive AMPK that is activated during the assay with MK-8722; type: functional; conditions: 30 µM
# [4] = target: Sialic acid-binding Ig-like lectin 9 (Homo sapiens) (UniProt Q9Y336); test: Hs-Siglec9 ALPHAscreen SOP 20170721; conditions: 10 µM
# Sequence of Sialic acid-binding Ig-like lectin 9 (Homo sapiens) (Q9Y336 whole entry): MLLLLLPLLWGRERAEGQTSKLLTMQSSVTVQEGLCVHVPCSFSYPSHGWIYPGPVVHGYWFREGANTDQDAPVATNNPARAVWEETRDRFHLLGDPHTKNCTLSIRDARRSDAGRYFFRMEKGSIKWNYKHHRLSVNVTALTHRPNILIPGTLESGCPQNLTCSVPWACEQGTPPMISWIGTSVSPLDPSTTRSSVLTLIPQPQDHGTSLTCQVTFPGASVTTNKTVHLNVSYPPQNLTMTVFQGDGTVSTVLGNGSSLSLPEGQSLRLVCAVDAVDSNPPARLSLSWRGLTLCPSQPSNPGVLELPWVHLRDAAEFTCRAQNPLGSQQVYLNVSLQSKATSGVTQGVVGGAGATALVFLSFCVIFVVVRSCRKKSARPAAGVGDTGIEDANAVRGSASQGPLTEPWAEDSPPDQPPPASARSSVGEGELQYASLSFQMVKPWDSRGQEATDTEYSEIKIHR
# Trypanosoma cruzi = test: Trypanosoma cruzi phosphomannomutase and mannose-1-phosphate guanylyltransferase assay; type: functional; conditions: 10 µM
# [5] = target: T2, Arginase-2, mitochondrial (Homo sapiens) (UniProt P78540); test: in vitro enzyme assay to detect the production of urea directly proportional to the activity of Arginase II; type: functional; conditions: 33.3 µM; also: in the data most compounds retested in dose-response had high values
# T2 sequence (whole entry): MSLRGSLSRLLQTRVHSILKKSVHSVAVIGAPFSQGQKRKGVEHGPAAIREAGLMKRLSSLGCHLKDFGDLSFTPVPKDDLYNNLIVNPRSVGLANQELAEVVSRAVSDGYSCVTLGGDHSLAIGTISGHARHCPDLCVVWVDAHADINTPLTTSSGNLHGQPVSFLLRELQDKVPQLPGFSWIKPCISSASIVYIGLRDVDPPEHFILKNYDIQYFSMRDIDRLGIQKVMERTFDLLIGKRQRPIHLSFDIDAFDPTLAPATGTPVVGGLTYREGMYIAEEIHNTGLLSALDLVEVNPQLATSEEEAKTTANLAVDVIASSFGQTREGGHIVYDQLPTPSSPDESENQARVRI
# [6] = target: T3, Proteasome subunit beta (Trypanosoma cruzi) (UniProt O96673); test: Trypanosoma cruzi proteasome chymotrypsin-like activity (TcProtChymo) assay.; also: in the data most compounds retested in dose-response had high values; type: functional; conditions: 9.37 µM
# T3 sequence (whole entry): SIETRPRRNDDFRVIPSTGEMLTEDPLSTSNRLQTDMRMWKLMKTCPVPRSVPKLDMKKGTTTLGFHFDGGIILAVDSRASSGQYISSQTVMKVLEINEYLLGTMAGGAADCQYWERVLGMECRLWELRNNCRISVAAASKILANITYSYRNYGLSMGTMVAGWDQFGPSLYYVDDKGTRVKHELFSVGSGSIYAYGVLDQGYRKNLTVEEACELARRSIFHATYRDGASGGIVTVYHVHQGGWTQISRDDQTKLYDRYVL
# Homo sapiens = species on record: Homo sapiens; test: To identify inhibition of the IFN signalling (Jak-Stat) pathway via expression of an eGFP reporter gene under the control of an IFN-stimulated response element (ISRE) containing MxA promoter.; type: functional; conditions: 30 µM
# [7] = target: T4, Tyrosyl-tRNA synthetase, putative (Trypanosoma cruzi (strain CL Brener)) (UniProt Q4DSP6); test: Trypanosoma cruzi tyrosyl tRNA synthetase (TcYRS) _High Tyrosine SOP; type: functional; conditions: 30 µM; also: in the data most compounds retested in dose-response had high values
# T4 sequence (whole entry): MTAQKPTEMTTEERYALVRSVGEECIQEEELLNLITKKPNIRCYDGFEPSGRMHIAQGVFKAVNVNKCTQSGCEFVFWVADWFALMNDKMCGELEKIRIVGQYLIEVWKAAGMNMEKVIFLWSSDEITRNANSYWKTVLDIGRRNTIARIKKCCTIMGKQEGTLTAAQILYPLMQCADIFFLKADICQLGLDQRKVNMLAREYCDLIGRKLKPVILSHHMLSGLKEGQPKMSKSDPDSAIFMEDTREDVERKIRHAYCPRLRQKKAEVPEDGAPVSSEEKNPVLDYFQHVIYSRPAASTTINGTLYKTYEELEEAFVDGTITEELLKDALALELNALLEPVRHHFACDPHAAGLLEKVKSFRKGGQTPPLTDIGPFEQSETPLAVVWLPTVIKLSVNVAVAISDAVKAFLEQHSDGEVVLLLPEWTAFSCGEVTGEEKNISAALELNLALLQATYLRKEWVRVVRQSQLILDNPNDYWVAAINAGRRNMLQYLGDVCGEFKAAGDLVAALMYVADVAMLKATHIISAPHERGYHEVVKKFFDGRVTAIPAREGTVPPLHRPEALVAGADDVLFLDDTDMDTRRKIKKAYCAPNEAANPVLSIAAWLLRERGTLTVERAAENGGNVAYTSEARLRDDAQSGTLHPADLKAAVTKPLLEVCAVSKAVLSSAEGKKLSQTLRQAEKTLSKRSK
# [8] = target: T4, Tyrosyl-tRNA synthetase, putative (Trypanosoma cruzi (strain CL Brener)); test: Trypanosoma cruzi tyrosyl tRNA synthetase (TcYRS) SOP; type: functional; conditions: 30 µM
# [9] = target: Chromo domain-containing protein 1 (Saccharomyces cerevisiae (strain ATCC 204508 / S288c) (Baker's yeast)) (UniProt P32657); test: ScCHD-1 Enzyme Inhibition Assay; type: functional; conditions: 30 µM; also: in the data most compounds retested in dose-response had high values
# Sequence of Chromo domain-containing protein 1 (Saccharomyces cerevisiae (strain ATCC 204508 / S288c) (Baker's yeast)) (P32657 whole entry, the tested form may be a part): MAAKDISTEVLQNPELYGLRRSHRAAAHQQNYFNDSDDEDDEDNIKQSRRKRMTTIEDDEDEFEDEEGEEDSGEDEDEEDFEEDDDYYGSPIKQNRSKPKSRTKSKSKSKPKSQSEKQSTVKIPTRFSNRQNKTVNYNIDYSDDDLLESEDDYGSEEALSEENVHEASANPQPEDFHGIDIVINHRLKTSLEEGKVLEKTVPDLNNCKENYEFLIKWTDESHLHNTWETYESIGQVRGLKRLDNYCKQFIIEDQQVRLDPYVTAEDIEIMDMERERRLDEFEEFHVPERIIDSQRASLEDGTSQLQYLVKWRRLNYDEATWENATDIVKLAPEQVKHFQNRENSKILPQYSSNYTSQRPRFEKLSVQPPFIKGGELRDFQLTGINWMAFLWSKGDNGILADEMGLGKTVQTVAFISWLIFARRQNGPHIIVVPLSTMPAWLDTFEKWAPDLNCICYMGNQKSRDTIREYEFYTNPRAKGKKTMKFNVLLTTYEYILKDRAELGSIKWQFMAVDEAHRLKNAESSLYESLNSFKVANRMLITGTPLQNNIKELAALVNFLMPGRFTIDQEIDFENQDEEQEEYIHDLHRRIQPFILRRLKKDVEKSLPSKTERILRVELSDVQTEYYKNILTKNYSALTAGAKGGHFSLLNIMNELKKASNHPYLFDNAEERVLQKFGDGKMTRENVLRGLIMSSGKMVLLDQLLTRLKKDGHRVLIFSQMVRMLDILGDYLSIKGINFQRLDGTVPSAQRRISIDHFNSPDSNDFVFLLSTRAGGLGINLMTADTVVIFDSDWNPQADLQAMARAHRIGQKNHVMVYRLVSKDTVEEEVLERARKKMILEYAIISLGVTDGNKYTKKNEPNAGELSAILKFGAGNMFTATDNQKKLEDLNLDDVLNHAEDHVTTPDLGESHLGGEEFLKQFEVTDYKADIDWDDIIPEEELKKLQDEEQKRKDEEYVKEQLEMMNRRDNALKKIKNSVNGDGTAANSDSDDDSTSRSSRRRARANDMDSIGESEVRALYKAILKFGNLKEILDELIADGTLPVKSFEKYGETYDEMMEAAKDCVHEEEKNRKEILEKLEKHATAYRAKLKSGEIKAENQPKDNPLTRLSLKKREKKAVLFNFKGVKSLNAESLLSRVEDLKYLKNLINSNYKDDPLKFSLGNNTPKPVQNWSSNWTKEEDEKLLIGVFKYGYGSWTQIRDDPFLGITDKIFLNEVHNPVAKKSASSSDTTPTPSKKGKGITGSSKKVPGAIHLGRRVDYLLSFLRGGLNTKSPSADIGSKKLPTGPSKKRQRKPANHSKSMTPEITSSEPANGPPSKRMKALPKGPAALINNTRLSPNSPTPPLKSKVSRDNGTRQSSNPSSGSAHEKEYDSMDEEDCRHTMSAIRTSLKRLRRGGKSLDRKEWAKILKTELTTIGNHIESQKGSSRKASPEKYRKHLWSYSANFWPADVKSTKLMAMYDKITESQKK
SMILES,Percent Effect [1],Percent Effect [2],Percent Effect [3],Percent Effect [4],Percent Effect (Trypanosoma cruzi),Percent Effect [5],Percent Effect [6],Percent Effect (Homo sapiens),Percent Effect [7],Percent Effect [8],Percent Effect [9]
N#Cc1cccnc1NCc1cccnc1N1CCC(C(N)=O)CC1,-4.85%,8.11%,-4.32%,8.48%,0.293%,-0.744%,12.3%,3.17%,3.23%,13.6%,1.32%
CCOc1nnc(CN(C)C2CCCN(c3cccnn3)C2)s1 (stereo unspecified),-2.38%,10.5%,-2.62%,-6.38%,7.5%,-11.8%,17.9%,-12.4%,7.45%,18.2%,-4.02%
CC(C)NC(=O)N1CCc2nc(C(=O)NCc3ccccc3)sc2CC1,-0.812%,10.8%,5.95%,-6.63%,-3.42%,5.41%,18.1%,13.3%,8.65%,17.9%,-3.29%
Cc1ccc(C(=O)N2C[C@@H]3COC[C@]3(COc3cccnc3)C2)cn1,1.3%,18.9%,0.636%,-16.3%,1.07%,7.33%,13.3%,30.2%,4.32%,7.69%,4.76%
CO[C@H]1CN(C(=O)c2ccc3oc(C)cc3c2)CC[C@@]12CCCO2,-0.467%,1.35%,11.4%,2.79%,0.593%,-0.696%,5.77%,-10.3%,0%,-1.3%,-11.8%
CC(C)(C)C(=O)NS(=O)(=O)c1ccc(C#N)cc1C(F)(F)F,-3.4%,8.11%,-4.85%,3.66%,-0.849%,2.81%,1.8%,7.18%,1.48%,11.1%,-3.67%
CC(O)CC(C)(C)CNC(=O)NCc1cccc(-n2cncn2)c1 (stereo unspecified),-3.57%,-2.7%,-0.791%,7.51%,2.64%,4.22%,9.53%,-9.29%,0%,1.24%,-0.141%
C[S+]([O-])c1nncn1CC(=O)c1cccc(Cl)c1 (stereo unspecified),-7.89%,16.2%,-4.48%,23.3%,6.16%,3.72%,10.4%,-1.98%,5.38%,8.64%,-6.7%
CCN(CC)C(=O)CN(C)C1CCc2ccccc21 (stereo unspecified),-0.321%,18.4%,-0.859%,-2.93%,3.57%,3.83%,18.7%,11.3%,8.33%,21.9%,-9.79%
Cc1ccc(C(=O)N2CCCC2c2nnc3n2CCCCC3)o1 (stereo unspecified),0.332%,-1.39%,7.46%,-3.27%,-2.23%,-11.9%,6.84%,-2.88%,2.1%,-5.13%,-1.81%
CSc1cc2c(cc1NC(=O)NCC(C)(C)C(N)=O)OCCO2,-3.46%,0%,0.42%,-2.41%,-3.91%,-28.8%,12.8%,-6.09%,-27.7%,6.1%,0.589%
OC(CN1CCCCCCC1)c1ccc(F)cc1 (stereo unspecified),0.984%,10.5%,-3.76%,-5.28%,7.33%,-1.15%,15.4%,11.7%,7.35%,19.5%,-11.6%
c1ccc(NCc2cn3c(n2)CN(Cc2cccnc2)CC3)nc1,-5.07%,13.5%,2.94%,-3.31%,-2.83%,4.78%,23.6%,4.12%,-1.08%,10.3%,0.00712%
CCc1ccc(CNC(=O)NC(C)CN2CCOCC2)s1 (stereo unspecified),-1.82%,18.4%,-5.99%,-6.5%,1.46%,1.18%,9.49%,5.21%,-12.8%,15.6%,8.4%
Cc1nc(CN2CCOC(CN(C)c3cccnn3)C2)cs1 (stereo unspecified),0.938%,0%,-2.69%,-0.951%,4.8%,1.47%,5.74%,10.8%,2.86%,2.35%,0.286%
COc1c(CNCc2cccc(Cn3ccnc3)c2)c(C)nn1C,-5.63%,21.6%,-15%,13.9%,5.38%,-11.2%,10.3%,37.8%,4.43%,18.5%,-10%
Cc1cnn(CCC(=O)N2CCCN(c3cccnn3)CC2)c1,1.07%,3.8%,1.28%,0.558%,1.74%,-0.645%,13.2%,12.8%,2.08%,5.06%,-16.1%
CN(C)CC1CN(Cc2cccc(C(=O)N(C)C)c2)CCO1 (stereo unspecified),-4.12%,20.8%,-4.76%,-4.42%,-0.562%,3.56%,14.7%,20.8%,10.7%,14.6%,-5.94%
COc1cccc(COCC(=O)N2CCCC(c3cc(C)[nH]n3)C2)c1 (stereo unspecified),-3.58%,13.5%,-9.62%,3.3%,-2.92%,-0.401%,2.7%,10.1%,11.3%,16.1%,-4.89%
O=S(=O)(Cc1ccccc1)NCC1CCN(c2cnccn2)CC1,-2.03%,10.4%,5.37%,-3.08%,-6.02%,-3.23%,10.4%,9.96%,3.17%,6.41%,-7.97%
CN(C)CCN1CCO[C@@H]2CN(C(=O)c3cccs3)CC[C@@H]2C1,-2.95%,10.8%,3.88%,2.08%,-1.27%,-1.59%,20.3%,5.44%,1.08%,12.8%,-1.74%
